From paper PMC7010328

Assays:
[1] = target: Nucleosome assembly protein 1-like 1 (UniProt P55209); assay: cross-link between two proteins; cross-linking mass spectrometry
[2] = target: Small ribosomal subunit protein uS11 (UniProt P62263); assay: as above

UniProt P55209, sequence (P55209 whole entry): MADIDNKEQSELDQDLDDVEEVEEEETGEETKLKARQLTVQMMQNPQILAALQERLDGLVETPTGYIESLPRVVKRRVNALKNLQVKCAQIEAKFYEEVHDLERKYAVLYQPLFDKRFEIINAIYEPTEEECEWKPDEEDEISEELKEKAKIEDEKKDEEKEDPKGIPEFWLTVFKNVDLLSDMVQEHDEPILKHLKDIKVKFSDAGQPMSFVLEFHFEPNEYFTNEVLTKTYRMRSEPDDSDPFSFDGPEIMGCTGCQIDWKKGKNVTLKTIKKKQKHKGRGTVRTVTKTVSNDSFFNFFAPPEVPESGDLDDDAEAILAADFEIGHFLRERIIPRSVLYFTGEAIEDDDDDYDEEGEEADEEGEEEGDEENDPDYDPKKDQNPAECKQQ

“60 kDa heat shock protein, mitochondrial, P10809” was tested, and the “listed as a hit” value [1] was “yes” and the “listed as a hit” value [2] was “yes”.
